Measurements published in PubChem BioAssay.
The source made the active and inactive calls.

Key:
[1] = test system: PRMT1 (protein arginine N-methyltransferase 1); assay: small molecules binding arginine methyltransferase PRMT1 – biochemical, small-molecule microarray, 635 nm fluorescence, primary screen (AID 1088); details: higher = more signal;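 also: binding of Prmt1 protein to compounds spotted on small-molecule microarray slides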
[2] = growth effects on S. cerevisiae YJM789 – YJM789 clinical isolate, OD600, 24 h, basal, primary screen (AID 1089); details: higher = more signal, called active from +8 up or from −8 down;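 also: growth of clinical yeast isolate S. cerevisiae YJM 789 seeded 1000 cells per well; test concentration not given here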
[3] = S. pombe growth modifiers, basal conditions – strain 972, OD600, 24 h, no modulator, primary screen (AID 1090);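 also: basal condition with compound alone and no growth modifier present; test concentration not given here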; details: S. pombe 972 growth, higher = more signal, called active from +8 up or from −8 down
[4] = budding yeast growth modifiers under rapamycin – strain BY4716, OD600, 96 h, primary screen (AID 1091); also: test concentration not given here; details: S. cerevisiae BY4716 + rapamycin, higher = more signal, called active from +8 up or from −8 down
[5] = molecular target: Torsin-1A-interacting protein 2 (Homo sapiens) (UniProt Q8NFQ8); assay: small molecules binding lysate-expressed LULL1 – cell lysate, human LULL1 lysate, 635/667 nm fluorescence, primary screen (AID 1092); details: small-molecule microarray, hLULL1 lysate binding, 635 nm fluorescence; higher = more signal;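 also: probe is lysate of COS7 cells overexpressing human LULL1; score merges per-feature 667 nm fluorescence with signal-to-noise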
[6] = optical density change of DRC41 E. coli – strain DRC41, OD650, 24 h, E. coli filamentation project, primary screen (AID 1093);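 also: MC1000 strain lacking acrAB efflux and sulA so SOS filamentation is blocked; test concentration not given here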; details: E. coli DRC41 growth, higher = more signal, called active from +8 up or from −8 down
[7] = probe aLefty2 binding to arrayed compounds – biochemical, biotinylated probe, 635/667 nm fluorescence, primary screen (AID 1094); details: small-molecule microarray, higher = more signal;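 also: score merges spot fluorescence near 667 nm with spot signal-to-noise ratio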
[8] = test system: Noggin (protein binding on small-molecule microarray); assay: small molecules binding Noggin protein – biochemical, 635/667 nm fluorescence, primary screen (AID 1095); details: 635 nm fluorescence, higher = more signal;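 also: score merges 667 nm feature fluorescence with signal to noise over triplicate slides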
[9] = molecular target: Neurogenic locus notch homolog protein 3 (Homo sapiens) (UniProt Q9UM47); assay: small molecules binding NOTCH3 protein – biochemical, 635/667 nm fluorescence, primary screen (AID 1096); details: small-molecule microarray, 635 nm fluorescence, higher = more signal
[10] = probe aEGFR binding to arrayed compounds – biochemical, biotinylated probe, 635/667 nm fluorescence, primary screen (AID 1097); details: small-molecule microarray, higher = more signal;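 also: probe is a biotinylated anti-EGFR antibody binding compounds printed on slides; score combines fluorescence near 667 nm and signal to noise of each spot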
[11] = test system: Plasmodium falciparum Sir2 (PF13_0152, Sir2A); assay: Plasmodium falciparum Sir2A binding compounds – biochemical, small-molecule microarray, 635 nm fluorescence, primary screen (AID 1098); details: fluorescence 635 nm, higher = more signal;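 also: score merges spot fluorescence intensity with its signal-to-noise ratio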
[12] = probe aDKK1 binding to arrayed compounds – biochemical, biotinylated probe, 635/667 nm fluorescence, primary screen (AID 1099); details: small-molecule microarray, higher = more signal;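 also: score merges 667nm spot fluorescence with signal to noise across triplicate slides; reference of the scale not given here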
[13] = probe aCHRDL2 binding to arrayed compounds – biochemical, biotinylated probe, 635/667 nm fluorescence, primary screen (AID 1100); details: small-molecule microarray, higher = more signal
[14] = change in splice reporter luminescence, either direction, cell-based, HEK293, spliceosome inhibition project, primary screen (AID 1101); details: HEK293 splicing luciferase reporter, 24 h, higher = more signal, called active from +8 up or from −8 down;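 also: HEK293 cells carrying a splicing-competent luciferase reporter gene; test concentration not given here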
[15] = molecular target: Fibroblast growth factor 10 (Homo sapiens) (UniProt O15520); assay: compounds binding fibroblast growth factor 10 – biochemical, small-molecule microarray, 635 nm fluorescence, primary screen (AID 1102); details: FGF10 binding, fluorescence 635 nm, higher = more signal
[16] = test system: glycogen synthase kinase-3 (GSK3A per assay name; protocol says GSK3B); assay: compounds binding glycogen synthase kinase-3 – biochemical, small-molecule microarray, 635 nm fluorescence, GSK3A, primary screen (AID 1103); details: fluorescence 635 nm, higher = more signal; also: the record names both GSK3A and GSK3B
[17] = molecular target: Epidermal growth factor receptor (Homo sapiens) (UniProt P00533); assay: compounds binding epidermal growth factor receptor – biochemical, small-molecule microarray, 635 nm fluorescence, primary screen (AID 1104); details: EGFR binding, higher = more signal;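 also: score merges 667 nm emission intensity with spot signal to noise over triplicate slides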
[18] = molecular target: Follistatin-related protein 3 (Homo sapiens) (UniProt O95633); assay: compounds binding follistatin-related protein 3 – biochemical, small-molecule microarray, 635 nm fluorescence, primary screen (AID 1105); details: FSTL3 binding, higher = more signal;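 also: score merges emission near 667 nm and signal to noise per printed spot across three slides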
[19] = molecular target: Dickkopf-related protein 1 (Homo sapiens) (UniProt O94907); assay: small molecules binding DKK1 protein – biochemical, small-molecule microarray, 635 nm fluorescence scan, primary screen (AID 1106); details: higher = more signal;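 also: score merges emission near 667 nm with signal to noise over three replicate slides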
[20] = test system: Inhibin beta A chain (activin A); assay: small molecules binding activin A – biochemical, small-molecule microarray, 635 nm fluorescence scan, primary screen (AID 1107); details: INHBA, higher = more signal;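 also: mouse activin A protein probed at 4.33 µg/mL on printed slides; score merges bound-protein fluorescence near 667 nm with spot signal-to-noise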

Sequence of Dickkopf-related protein 1 (Homo sapiens) (O94907 whole entry, looked up): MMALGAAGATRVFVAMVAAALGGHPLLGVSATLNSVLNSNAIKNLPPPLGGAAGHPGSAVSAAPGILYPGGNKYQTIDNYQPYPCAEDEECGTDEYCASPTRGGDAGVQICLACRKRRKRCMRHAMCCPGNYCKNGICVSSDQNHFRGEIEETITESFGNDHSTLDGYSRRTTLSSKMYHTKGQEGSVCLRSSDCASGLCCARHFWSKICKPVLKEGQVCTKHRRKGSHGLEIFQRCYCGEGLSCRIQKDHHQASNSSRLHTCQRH
Sequence of Neurogenic locus notch homolog protein 3 (Homo sapiens) (Q9UM47 whole entry, looked up): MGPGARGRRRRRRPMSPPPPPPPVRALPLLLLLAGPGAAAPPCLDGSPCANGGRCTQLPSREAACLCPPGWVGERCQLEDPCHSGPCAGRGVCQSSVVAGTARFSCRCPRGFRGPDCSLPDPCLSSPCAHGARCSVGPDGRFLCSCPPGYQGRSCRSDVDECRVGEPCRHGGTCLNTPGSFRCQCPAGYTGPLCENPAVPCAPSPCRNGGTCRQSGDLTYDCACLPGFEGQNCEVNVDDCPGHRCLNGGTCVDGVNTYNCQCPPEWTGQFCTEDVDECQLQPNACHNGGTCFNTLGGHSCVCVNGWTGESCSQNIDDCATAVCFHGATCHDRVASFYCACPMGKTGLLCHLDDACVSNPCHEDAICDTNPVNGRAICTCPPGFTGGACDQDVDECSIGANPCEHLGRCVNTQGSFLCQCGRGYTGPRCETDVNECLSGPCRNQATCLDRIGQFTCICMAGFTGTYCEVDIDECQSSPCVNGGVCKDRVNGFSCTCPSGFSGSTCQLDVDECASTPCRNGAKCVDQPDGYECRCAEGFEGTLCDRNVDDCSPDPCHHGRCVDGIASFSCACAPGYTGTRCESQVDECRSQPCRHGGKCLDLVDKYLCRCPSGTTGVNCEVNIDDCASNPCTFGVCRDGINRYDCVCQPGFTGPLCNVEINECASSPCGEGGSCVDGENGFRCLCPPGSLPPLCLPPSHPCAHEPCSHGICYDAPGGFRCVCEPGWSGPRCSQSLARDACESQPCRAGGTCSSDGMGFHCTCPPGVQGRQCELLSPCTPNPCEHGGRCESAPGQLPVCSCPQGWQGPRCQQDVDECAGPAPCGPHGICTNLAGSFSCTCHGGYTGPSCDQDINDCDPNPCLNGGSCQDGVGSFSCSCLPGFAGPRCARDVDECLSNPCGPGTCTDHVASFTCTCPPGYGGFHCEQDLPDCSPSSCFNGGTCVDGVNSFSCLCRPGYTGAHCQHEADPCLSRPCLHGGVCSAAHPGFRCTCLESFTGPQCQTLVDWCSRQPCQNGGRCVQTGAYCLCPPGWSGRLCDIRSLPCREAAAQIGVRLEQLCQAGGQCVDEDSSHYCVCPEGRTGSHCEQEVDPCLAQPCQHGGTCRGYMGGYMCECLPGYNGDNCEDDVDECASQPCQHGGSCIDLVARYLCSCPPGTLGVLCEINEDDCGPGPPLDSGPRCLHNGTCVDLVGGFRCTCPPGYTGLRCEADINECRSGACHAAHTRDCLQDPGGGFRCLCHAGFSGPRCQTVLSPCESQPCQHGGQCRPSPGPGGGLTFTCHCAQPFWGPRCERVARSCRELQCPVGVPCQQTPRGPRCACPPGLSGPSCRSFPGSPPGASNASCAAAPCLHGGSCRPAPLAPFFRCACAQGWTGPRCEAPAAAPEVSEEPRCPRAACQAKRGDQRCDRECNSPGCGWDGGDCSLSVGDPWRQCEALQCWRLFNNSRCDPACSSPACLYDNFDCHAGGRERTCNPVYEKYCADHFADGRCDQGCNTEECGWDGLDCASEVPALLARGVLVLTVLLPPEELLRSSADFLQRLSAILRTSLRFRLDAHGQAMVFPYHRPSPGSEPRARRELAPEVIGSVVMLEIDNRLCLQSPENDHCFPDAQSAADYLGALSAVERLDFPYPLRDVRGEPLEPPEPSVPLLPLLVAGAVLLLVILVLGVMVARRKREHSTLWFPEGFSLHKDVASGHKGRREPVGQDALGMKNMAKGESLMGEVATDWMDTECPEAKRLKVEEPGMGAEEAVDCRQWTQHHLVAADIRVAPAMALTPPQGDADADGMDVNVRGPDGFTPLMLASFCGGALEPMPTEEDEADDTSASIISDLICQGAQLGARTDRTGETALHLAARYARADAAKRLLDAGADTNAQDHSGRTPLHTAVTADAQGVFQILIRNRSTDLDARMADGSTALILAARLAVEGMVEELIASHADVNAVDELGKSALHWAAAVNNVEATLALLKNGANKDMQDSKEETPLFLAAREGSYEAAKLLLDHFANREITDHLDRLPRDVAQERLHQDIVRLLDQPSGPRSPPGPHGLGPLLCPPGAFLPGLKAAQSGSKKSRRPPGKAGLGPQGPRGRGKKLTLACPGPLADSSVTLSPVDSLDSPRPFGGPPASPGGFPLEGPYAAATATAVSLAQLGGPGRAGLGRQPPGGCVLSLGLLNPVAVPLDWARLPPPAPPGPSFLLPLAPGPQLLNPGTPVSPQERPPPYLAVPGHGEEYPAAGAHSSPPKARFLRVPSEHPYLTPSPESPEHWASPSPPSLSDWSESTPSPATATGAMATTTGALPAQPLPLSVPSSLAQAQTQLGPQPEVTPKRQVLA
Sequence of Follistatin-related protein 3 (Homo sapiens) (O95633 whole entry, looked up): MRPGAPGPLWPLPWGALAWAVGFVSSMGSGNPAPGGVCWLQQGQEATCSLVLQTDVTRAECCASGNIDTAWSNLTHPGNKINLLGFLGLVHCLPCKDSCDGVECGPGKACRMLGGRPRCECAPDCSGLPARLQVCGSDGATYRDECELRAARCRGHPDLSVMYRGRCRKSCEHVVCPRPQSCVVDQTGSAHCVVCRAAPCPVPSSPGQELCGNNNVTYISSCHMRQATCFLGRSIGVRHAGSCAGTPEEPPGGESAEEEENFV
Sequence of Epidermal growth factor receptor (Homo sapiens) (P00533 whole entry, looked up): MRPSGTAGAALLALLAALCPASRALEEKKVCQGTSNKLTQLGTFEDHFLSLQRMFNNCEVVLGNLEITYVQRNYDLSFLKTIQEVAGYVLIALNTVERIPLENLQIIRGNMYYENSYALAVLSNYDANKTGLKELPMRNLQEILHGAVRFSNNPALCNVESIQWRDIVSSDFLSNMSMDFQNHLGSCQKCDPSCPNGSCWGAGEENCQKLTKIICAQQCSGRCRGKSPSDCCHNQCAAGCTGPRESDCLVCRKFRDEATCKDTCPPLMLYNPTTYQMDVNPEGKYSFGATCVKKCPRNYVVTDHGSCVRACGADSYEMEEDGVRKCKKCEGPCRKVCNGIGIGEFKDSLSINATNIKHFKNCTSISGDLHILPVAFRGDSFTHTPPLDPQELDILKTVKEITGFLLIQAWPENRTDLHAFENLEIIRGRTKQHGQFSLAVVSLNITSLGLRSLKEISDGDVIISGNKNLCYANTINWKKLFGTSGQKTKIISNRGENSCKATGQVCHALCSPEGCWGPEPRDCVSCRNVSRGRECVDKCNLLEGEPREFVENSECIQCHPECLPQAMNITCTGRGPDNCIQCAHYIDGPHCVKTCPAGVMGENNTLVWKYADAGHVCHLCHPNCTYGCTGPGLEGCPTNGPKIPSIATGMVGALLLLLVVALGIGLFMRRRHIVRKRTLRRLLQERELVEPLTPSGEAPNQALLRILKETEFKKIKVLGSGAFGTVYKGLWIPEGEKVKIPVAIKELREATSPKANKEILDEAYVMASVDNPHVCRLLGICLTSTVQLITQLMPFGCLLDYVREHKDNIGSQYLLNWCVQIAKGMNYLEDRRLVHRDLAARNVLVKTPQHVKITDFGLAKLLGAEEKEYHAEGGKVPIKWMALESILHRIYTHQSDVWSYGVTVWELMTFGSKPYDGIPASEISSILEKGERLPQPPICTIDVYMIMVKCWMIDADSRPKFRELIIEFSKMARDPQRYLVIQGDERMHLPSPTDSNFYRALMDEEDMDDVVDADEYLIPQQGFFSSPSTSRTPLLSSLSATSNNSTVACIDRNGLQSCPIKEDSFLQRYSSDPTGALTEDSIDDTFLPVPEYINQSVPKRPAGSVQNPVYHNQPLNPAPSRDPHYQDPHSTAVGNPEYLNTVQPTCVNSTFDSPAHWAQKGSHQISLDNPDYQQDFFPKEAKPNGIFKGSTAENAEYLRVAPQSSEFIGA
Sequence of Fibroblast growth factor 10 (Homo sapiens) (O15520 whole entry, looked up): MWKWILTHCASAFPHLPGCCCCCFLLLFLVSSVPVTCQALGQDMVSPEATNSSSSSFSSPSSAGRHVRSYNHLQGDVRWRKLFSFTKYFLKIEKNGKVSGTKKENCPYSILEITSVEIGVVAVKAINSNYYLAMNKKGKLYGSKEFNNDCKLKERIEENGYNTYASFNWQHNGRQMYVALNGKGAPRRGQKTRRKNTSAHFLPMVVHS
Sequence of Torsin-1A-interacting protein 2 (Homo sapiens) (Q8NFQ8 whole entry, looked up): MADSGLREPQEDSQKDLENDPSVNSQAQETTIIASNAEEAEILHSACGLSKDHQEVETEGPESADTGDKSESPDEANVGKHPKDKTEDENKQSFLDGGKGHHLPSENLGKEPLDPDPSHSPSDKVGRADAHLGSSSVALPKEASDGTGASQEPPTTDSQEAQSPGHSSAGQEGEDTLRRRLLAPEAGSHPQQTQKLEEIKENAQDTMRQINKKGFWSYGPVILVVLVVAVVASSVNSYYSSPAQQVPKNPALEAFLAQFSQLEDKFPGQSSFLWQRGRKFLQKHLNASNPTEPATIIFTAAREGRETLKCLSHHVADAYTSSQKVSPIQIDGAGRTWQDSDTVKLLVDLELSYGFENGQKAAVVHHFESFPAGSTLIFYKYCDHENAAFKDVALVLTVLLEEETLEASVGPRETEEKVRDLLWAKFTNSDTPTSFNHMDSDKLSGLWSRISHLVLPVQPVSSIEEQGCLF

Structure (SMILES)	composite z-score [1]	z-score [2]	z-score [3]	z-score [4]	composite z-score [5]	z-score [6]	composite z-score [7]	composite z-score [8]	composite z-score [9]	composite z-score [10]	composite z-score [11]	composite z-score [12]	composite z-score [13]	z-score [14]	composite z-score [15]	composite z-score [16]	composite z-score [17]	composite z-score [18]	composite z-score [19]	composite z-score [20]
C=CCNC(=O)[C@@H]1[C@H]2C(=O)O[C@H](c3ccccc3)[C@H](c3ccccc3)N2[C@H](c2ccc(O)cc2)[C@@]12C(=O)N(C(=O)OCCOC)c1ccc(C#CCCO)cc12	1.41	0.434 (inactive)	0.53 (inactive)	1.17 (inactive)	2.57	-0.369 (inactive)	0.0278	0.686	0.52	0.189	1.25	0.373	0.42	-0.591 (inactive)	1.37	1.04	0.683	1.12	0.921	0.616
O=C1C2C=CC(C(O)C=Cc3ccc([N+](=O)[O-])cc3)N(Nc3ccccc3)C2C(=O)N1c1ccccc1 (stereo not given)	1.33	0.431 (inactive)	0.102 (inactive)	-0.19 (inactive)	2.78	-0.608 (inactive)	0.349	0.505	1.04	-0.0238	1.37	-0.0814	0.689	0.649 (inactive)	1.07	1.16	0.244	1.31	0.419	1.06
O=C1NC(=O)C2C1C=CC(C(O)c1ccccn1)N2Nc1ccc(Cl)cc1Cl (stereo not given)	0.195	-1.09 (inactive)	0.154 (inactive)	-0.458 (inactive)	3.35	-0.402 (inactive)	0.091	-0.291	0.259	-0.0271	0.827	0.315	0.717	1.54 (inactive)	0.0551	-0.0767	0.107	-0.196	-0.35	0.386
C=CCC(OC(C)=O)[C@@H]1[C@@H](N(Cc2ccc(-c3cccc(C(F)(F)F)c3)o2)C(=O)Cc2ccc(OC)cc2)c2cc(OCCCO)ccc2N1C(=O)Cc1ccc2ccccc2c1 (stereo not given in full)	0.466	0.807 (inactive)	0.243 (inactive)	-0.386 (inactive)	0.958	-0.406 (inactive)	-0.0654	-0.621	-0.246	-0.217	0.946	-0.178	0.406	-1.16 (inactive)	-0.0775	-0.953	-0.749	-0.475	-0.274	0.613
CC(C)C(=C=CC[C@@H](O)c1cccc(OCCO)c1)C[C@@H](O)COCc1ccccc1	0.566	-0.978 (inactive)	-1.55 (inactive)	-0.845 (inactive)	0.493	1.61 (inactive)	-0.133	0.573	0.541	-0.203	1.04	-0.119	-0.118	-0.952 (inactive)	0.543	-0.174	-0.208	0.178	-0.445	0.198
